We go through 63 compounds from PubChem BioAssay AID2599 (Sanford-Burnham Center for Chemical Genomics, 2010).

The structures appear in SMILES notation. In all, about 330,000 compounds went through this assay and about 5,800 (1.8%) were called active. This excerpt belongs to a sample that is enriched for actives. A number with no mark means an inactive call.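 Rule for the calls: active = inhibition above about 50% at the single tested dose (limit read from the data); inactive = the rest.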

Sequence of Sentrin-specific protease 6 (Homo sapiens) (Q9GZR1 628-1112 limits assumed): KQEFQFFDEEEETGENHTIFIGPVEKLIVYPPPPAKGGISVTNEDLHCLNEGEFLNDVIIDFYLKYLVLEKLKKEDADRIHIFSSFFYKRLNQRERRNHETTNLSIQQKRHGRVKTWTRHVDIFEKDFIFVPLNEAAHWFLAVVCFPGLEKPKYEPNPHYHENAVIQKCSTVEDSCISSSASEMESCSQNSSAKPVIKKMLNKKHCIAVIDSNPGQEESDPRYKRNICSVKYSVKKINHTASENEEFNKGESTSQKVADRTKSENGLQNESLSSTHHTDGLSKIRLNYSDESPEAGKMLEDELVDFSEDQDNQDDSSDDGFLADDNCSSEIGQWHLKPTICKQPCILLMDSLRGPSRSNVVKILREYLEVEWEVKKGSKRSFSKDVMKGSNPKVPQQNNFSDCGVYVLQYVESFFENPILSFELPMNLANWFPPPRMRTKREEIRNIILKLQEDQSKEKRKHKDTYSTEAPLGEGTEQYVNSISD

The experiment has as its target Sentrin-specific protease 6 (Homo sapiens) (UniProt Q9GZR1). Description: SENP6 protease inhibitors, primary screen, biochemical, luminescence, uHTS (AID 2599).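 Note: plate controls were DMSO wells with enzyme for no effect and DMSO wells lacking enzyme for full effect.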 The note with it: Recombinant SENP6 catalytic domain, aminoluciferin luminescence; at 10 µM; active compounds read high.
Regarding `Cc1nnc2n1N=C(c1ccccc1)CS2`, the inhibition (as a rule, the relative decrease from the control value, in per cent) was 0.225%. With `CCN(CC)c1ccc(C(=O)N/N=C/c2ccc(N3CCOCC3)cc2)cc1` the figure was -7.9%; with `Cc1cccc(NC(=O)Nc2ccc3c(c2)OCO3)n1`, -17.4%; with `O=C(Nc1ccc(NC(=O)c2cccs2)cn1)c1ccco1`, 22%. As for `CSCCC(Nc1ccc(S(=O)(=O)N2CCOCC2)cc1[N+](=O)[O-])C(=O)OCC(=O)N(C(C)C)C(C)C` (stereo not drawn), the inhibition is -3.58%. To `O=C(O)Cc1ccc(NC(=O)Nc2cccc3ccccc23)cc1` belongs -11.3%.

For `Cc1c(Cl)c([N+](=O)[O-])nn1CC(=O)NCC1CCCO1` (stereo not drawn), the inhibition was -2.16%. With `CCOC(=O)N1CCN(C(=O)COc2ccc3oc4c(c3c2)CCCC4)CC1` the figure was 1.75%; with `O=C(Nc1ncc([N+](=O)[O-])s1)C1COc2ccccc2O1` (stereo not drawn), 97.8% (active); with `COC(=O)c1c(NC(=O)COc2ccc(Cl)cc2Cl)sc2c1CC(C)(C)NC2(C)C`, -10.5%. To `CC1CN(S(=O)(=O)c2cccc(C(F)(F)F)c2)CN1C(=O)N1CCOCC1` (stereo not drawn) belongs -20.3%; to `CCCc1nc(N2CCN(C)CC2)c2sc(=S)n(-c3ccccc3)c2n1`, 8.07%. Regarding `O=c1oc2ccccc2cc1-c1cn(-c2ccccc2)c(=S)[nH]1`, the inhibition was 94% (active).

In the case of `Cc1ccc(N2C(=O)C3C4C=CC(CC4)C3C2=O)cc1Cl` (stereo not drawn), the inhibition was 14.5%. To `COc1ccccc1N1CCN(S(=O)(=O)CCNC(=O)c2ccc(OC(C)C)cc2)CC1` belongs -8.31%.

For `COc1ccccc1C(=O)Nn1cnnc1`, the inhibition is -21.9%.

With `Cc1ccnc(Nc2nc3ccccc3s2)n1`, the inhibition was 78.6% (active).

Take `Cc1ccc(N(C(=O)Cc2cccs2)C2C=CS(=O)(=O)C2)cc1Cl` (stereo not drawn): the inhibition is -12.7%. With `CCCCCc1ccc(-c2ccc(OCC)cc2)nc1` the figure was -5.2%; with `CCOC(=O)C(C)n1cnc2sc(C)c(C)c2c1=O` (stereo not drawn), -17.3%; with `Clc1ccc2nc(CSc3ccccc3)cn2c1`, 72.1% (active). To `O=C(Cc1ccsc1)N1CCN(S(=O)(=O)c2cc(C(F)(F)F)cc(C(F)(F)F)c2)CC1` belongs -12.7%; to `COc1ccc(/C=C2\SC(=S)N(CC(=O)NNC(=O)c3ccncc3)C2=O)cc1`, -3.66%; to `O=c1c2cc(-c3ccccc3)sc2nc2n1N=C(c1cccs1)CS2`, 73.2% (active).

Regarding `N#CC1=C(N)C(C#N)(C#N)[C@H](c2ccsc2)[C@H]2COCC=C12`, the inhibition is -0.527%.

Take `Cc1[nH]n(-c2ccc([N+](=O)[O-])cc2)c(=O)c1C=NCCN1CCN(C(=O)c2ccccc2F)CC1`: the inhibition was 87% (active).

Regarding `COc1cc(SC)ccc1C(=O)Nc1cc(C)ccn1`, the inhibition was 62.6% (active). With `O=C(NCCC1=CCCCC1)C1CCN(Cc2cnn(-c3ccccc3)c2-n2cccc2)CC1` the figure was 12.3%. As to `COc1ccc2oc(C(=O)NCc3ccco3)c(C)c2c1`, the inhibition is -9.13%. As to `Cc1cc(NC(=O)OC(C)C)ccc1-c1ccc(NC(=O)OC(C)C)cc1C`, the inhibition was -24.2%. For the compound `CC(NC(=O)Nc1cccc([N+](=O)[O-])c1)c1ccc2c(c1)OCO2` (stereo not drawn), the inhibition is -3.48%. With `CNCC(O)c1ccc(O)c(O)c1` (stereo not drawn) the figure was -10.1%. With `COc1ccc(C(=O)Nc2nc(-c3ccc(OC)cc3)c(-c3ccc([N+](=O)[O-])cc3)s2)cc1` the figure was -31.8%; with `Oc1c(C=Nc2cccc3nsnc23)ccc2ccccc12`, 94.6% (active); with `CCOc1ccc(N/C=C/C(=O)c2cc(OC)c(OC)c(OC)c2)cc1`, -7.87%.

For `O=C(COC(=O)c1ccccc1Cl)NC1CCCCCCC1`, the inhibition is -12.9%. To `O=C(NNS(=O)(=O)c1ccc(F)cc1)C1CCCCC1` belongs -3.19%; to `Cc1cc(C)cc(NC(=O)N(C)Cc2ccccc2)c1`, -7.22%. With `Cc1ccc2nc(N3CCN(C(=O)c4ccco4)CC3)sc2c1` the figure was -9.94%. For `Clc1ccccc1SCc1nc2ccccc2[nH]1`, the inhibition was 39.4%. To `CCN(CC)C(=O)CSc1ncnc2c1cnn2-c1ccccc1` belongs 22.4%. As to `COc1ccc(NC(=O)C2CCC(CNC(=O)[C@@H]3Cc4ccccc4CN3)CC2)cc1` (stereo partly drawn), the inhibition is -1.01%. To `CC(C)Cn1c(N)c(C(=O)NCc2cccs2)c2nc3ccccc3nc21` belongs 80.7% (active); to `CC(Oc1cccc(Cl)c1)C(=O)NC1CC(C)(C)NC(C)(C)C1` (stereo not drawn), 0.854%. To `COc1cccc(-n2nc(C(=O)N3CCN(Cc4ccccc4)CC3)c3ccccc3c2=O)c1` belongs -0.104%. As for `C=CCC1(C#N)C(=S)NC(C)=C(C(=O)OCC)C1c1ccccc1` (stereo not drawn), the inhibition was -0.11%. With `COc1ccc2nc(Nc3nc4cc5c(cc4s3)OCCO5)sc2c1` the figure was 70.8% (active); with `COC(=O)c1ccc(Oc2nc(NC(C)C)nc(SC)n2)cc1`, -13.9%. To `CCOc1cc2[nH]c(=S)n(CCCN3CCCC3=O)c(=O)c2cc1OCC` belongs -8.53%. With `Cc1ccc(S(=O)(=O)NCC(=O)N(CC(=O)NC2CCCCC2)Cc2ccco2)cc1` the figure was 1.15%; with `CCN(CC)CCOCCOc1ccc(Cl)c2ccccc12`, -6.66%.

In the case of `Cc1cccc(C2=N/C(=C/c3cccs3)C(=O)O2)c1`, the inhibition was 9.27%. To `COc1ccc(/C=N/NC(=O)c2ccncc2)cc1CN1CCCc2ccccc21` belongs -2.09%; to `CCC(=O)Nc1nnc(S(=O)(=O)N2CCCc3ccccc32)s1`, -3.06%; to `O=C(CCCN1C(=O)c2ccccc2C1=O)Oc1ccc(Cl)cc1`, 1.14%.

Regarding `C/C=C/c1ccc(OCC(O)CN2CCCCCCC2)c(OC)c1` (stereo not drawn), the inhibition was 1.7%. With `Cc1nn2c(NCCN(C)C)c3c(nc2c1-c1ccccc1)CCC3` the figure was -33.9%.

As to `N/C(=N\OC(=O)c1ccc([N+](=O)[O-])cc1)c1ccccn1`, the inhibition was 93.3% (active). With `Cc1cc(C)c(S(=O)(=O)c2ccc(F)cc2C)c(=O)[nH]1` the figure was -7.65%; with `Cc1ccc(O)c(CCc2ccccc2)n1`, 8.36%.

On to `CCOC(=O)c1cnc2sccn2c1=O`, for which the inhibition was -5.45%. In the case of `COC(=O)CCSc1nccn1Cc1ccccc1`, the inhibition was -11%.

In the case of `CCCc1cc(C(=O)Nc2ccc(C(=O)OC)cc2)cs1`, the inhibition is -4.63%.
